The supplement of paper PMC11732987, “Enantioselective OTUD7B fragment discovery through chemoproteomics screening and high-throughput optimisation” (Communications Chemistry, 2025)

Key:
Experiment in all cases: log2 ratio of Biotin-Ahx-Ub-VS probe labelling (fragment/DMSO); higher = less target engagement (more negative = stronger competition), active = hit call of the paper (q ≤ 0.05, log2 ratio ≤ -1)
Settings in all cases: compound concentration: 200 uM; treatment time: 3 h
[1] = target: T1, ALG13 (UniProt Q9NP73)
T1 sequence (whole entry): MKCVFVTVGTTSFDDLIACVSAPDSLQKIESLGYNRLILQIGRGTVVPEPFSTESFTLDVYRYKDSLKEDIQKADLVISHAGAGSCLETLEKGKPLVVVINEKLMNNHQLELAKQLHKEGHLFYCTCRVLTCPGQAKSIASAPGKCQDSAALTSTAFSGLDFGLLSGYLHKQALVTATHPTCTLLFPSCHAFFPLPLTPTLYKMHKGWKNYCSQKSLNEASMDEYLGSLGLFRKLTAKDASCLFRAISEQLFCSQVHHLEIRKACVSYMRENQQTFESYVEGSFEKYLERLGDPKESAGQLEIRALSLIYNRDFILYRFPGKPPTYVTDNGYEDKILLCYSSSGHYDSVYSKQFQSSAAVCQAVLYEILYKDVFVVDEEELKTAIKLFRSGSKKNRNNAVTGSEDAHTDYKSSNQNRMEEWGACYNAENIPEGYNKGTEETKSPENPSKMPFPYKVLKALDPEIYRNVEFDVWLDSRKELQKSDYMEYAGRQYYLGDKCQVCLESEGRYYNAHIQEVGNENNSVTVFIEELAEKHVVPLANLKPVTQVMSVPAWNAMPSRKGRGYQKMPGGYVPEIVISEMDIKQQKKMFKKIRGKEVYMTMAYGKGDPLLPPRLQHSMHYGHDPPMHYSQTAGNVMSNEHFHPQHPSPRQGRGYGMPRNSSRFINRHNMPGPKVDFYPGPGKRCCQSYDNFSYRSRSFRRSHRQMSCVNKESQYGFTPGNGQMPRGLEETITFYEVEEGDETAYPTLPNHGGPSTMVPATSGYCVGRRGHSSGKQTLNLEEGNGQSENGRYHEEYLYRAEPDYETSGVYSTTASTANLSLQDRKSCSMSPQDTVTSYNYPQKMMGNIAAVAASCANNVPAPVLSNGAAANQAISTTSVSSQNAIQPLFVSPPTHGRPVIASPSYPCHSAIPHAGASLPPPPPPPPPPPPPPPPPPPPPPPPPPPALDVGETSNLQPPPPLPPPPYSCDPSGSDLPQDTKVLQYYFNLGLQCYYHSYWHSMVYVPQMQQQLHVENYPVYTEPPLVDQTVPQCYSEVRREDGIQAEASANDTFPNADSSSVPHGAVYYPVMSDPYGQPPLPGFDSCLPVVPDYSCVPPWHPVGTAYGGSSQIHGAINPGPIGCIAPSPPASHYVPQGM
Outline: (§1)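 HEK293T lysate (495 µg per sample, in Tris/CHAPS/IGEPAL buffer with protease inhibitors) was exposed in triplicate for 3 h to fragment at 200 µM or to vehicle, then to Biotin-Ahx-Ub-VS at 0.5 µM final for 1 h. Labelled DUBs were enriched on NeutrAvidin, digested with LysC and trypsin, and analysed by diaPASEF LC-MS/MS. Spectronaut label-free quantities were normalised to the global median, and values are average log2 ratios of fragment over vehicle from an unpaired t-test. Only proteins with ≥2 unique peptides were used.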

[2] = target: ATXN3 (UniProt P54252)
ATXN3, sequence (P54252 whole entry): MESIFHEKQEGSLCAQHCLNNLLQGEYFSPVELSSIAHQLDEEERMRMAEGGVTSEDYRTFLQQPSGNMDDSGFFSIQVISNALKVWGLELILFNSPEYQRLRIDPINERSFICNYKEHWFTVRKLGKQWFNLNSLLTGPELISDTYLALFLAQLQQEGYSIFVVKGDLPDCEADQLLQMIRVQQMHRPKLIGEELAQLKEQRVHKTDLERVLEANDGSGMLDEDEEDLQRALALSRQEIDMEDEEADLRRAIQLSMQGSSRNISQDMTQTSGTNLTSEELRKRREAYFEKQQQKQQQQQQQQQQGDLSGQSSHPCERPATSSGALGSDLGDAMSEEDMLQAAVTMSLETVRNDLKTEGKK
Outline: as §1

[3] = target: T2, BAP1 (UniProt Q92560)
T2 sequence (whole entry): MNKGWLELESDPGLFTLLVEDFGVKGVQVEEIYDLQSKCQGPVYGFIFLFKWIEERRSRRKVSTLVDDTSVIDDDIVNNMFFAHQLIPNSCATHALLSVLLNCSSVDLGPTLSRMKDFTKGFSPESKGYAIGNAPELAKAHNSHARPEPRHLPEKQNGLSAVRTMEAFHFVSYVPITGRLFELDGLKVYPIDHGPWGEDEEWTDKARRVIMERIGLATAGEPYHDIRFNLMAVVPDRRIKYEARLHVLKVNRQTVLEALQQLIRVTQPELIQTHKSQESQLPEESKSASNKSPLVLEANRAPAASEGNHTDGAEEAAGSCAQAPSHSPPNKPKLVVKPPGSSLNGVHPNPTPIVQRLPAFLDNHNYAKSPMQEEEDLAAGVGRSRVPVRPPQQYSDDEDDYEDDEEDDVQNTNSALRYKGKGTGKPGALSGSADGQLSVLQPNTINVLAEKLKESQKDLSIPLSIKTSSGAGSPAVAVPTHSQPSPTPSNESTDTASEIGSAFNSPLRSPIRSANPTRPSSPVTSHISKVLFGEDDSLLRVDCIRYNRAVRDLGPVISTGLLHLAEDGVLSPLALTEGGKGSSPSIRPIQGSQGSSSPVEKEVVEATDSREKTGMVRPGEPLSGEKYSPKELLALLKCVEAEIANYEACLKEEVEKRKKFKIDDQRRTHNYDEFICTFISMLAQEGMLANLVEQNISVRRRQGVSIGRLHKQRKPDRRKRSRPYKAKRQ
Outline: as §1

[4] = target: EIF3F (UniProt O00303)
EIF3F, sequence (O00303 whole entry): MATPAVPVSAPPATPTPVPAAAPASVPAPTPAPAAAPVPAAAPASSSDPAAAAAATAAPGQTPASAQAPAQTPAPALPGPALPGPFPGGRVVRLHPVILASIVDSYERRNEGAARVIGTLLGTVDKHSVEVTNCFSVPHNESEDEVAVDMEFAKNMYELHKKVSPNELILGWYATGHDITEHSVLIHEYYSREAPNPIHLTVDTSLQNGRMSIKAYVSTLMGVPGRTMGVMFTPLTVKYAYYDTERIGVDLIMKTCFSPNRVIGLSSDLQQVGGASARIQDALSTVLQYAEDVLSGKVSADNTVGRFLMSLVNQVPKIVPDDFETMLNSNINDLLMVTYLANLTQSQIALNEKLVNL
Outline: as §1

[5] = target: EIF3H (UniProt O15372)
EIF3H, sequence (O15372 whole entry): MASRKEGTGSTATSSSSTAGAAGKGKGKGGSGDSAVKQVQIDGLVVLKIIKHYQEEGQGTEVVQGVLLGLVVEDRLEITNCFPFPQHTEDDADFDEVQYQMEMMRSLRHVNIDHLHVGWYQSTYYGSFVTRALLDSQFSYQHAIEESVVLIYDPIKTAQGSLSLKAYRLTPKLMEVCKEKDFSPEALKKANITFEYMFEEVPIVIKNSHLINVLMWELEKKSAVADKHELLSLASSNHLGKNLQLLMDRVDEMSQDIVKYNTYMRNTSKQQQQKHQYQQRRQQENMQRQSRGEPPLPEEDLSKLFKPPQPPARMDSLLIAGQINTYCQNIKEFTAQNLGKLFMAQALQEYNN
Outline: as §1

[6] = target: T3, FAM105A (UniProt Q9NUU6)
T3 sequence (whole entry): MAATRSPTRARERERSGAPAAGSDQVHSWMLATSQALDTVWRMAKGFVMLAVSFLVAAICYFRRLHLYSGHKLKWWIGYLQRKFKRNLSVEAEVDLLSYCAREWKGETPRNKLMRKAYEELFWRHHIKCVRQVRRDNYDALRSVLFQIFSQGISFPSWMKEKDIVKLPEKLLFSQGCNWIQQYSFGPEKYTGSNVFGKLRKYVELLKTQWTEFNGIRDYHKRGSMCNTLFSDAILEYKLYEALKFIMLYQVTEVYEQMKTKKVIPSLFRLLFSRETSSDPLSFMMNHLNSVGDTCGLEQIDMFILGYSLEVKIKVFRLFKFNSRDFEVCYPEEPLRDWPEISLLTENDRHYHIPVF
Outline: as §1

[7] = target: OTUB1 (UniProt Q96FW1)
OTUB1, sequence (Q96FW1 whole entry): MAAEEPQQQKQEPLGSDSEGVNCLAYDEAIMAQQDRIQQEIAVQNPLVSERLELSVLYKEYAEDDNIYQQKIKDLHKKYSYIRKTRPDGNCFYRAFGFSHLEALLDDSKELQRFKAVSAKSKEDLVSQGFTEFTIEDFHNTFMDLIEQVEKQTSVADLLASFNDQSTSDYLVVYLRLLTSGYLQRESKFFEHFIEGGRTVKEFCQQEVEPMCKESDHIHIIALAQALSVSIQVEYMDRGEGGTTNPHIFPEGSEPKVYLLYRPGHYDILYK
Outline: as §1

[8] = target: T4, OTUD4 (UniProt Q01804)
T4 sequence (whole entry): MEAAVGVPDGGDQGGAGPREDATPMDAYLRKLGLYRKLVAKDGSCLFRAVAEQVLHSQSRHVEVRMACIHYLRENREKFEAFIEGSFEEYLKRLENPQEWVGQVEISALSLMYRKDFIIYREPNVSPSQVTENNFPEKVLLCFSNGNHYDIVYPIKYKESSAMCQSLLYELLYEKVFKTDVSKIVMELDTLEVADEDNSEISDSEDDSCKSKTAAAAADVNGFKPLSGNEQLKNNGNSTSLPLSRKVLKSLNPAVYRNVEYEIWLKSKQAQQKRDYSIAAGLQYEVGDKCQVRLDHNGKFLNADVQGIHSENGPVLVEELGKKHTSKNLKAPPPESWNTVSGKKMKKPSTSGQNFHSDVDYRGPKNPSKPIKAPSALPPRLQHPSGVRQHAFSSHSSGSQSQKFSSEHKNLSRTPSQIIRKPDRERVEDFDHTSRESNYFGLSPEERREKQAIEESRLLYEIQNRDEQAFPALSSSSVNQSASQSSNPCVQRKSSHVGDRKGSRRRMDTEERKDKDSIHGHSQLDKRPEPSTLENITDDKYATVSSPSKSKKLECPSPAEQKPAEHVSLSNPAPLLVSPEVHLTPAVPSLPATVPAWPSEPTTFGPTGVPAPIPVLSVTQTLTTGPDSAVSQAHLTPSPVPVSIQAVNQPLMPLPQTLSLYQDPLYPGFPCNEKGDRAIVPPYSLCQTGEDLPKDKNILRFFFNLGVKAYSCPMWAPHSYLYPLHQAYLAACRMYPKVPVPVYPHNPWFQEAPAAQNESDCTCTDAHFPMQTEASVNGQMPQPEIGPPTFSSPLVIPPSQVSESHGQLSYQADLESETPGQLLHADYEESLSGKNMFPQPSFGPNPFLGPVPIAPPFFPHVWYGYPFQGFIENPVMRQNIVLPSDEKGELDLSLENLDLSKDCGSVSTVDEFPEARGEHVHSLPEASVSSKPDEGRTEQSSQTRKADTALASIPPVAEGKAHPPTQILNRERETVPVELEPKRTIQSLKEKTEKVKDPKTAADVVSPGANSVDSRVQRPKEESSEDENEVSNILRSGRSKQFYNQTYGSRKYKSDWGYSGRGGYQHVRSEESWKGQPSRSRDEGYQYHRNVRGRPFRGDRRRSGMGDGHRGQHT
Outline: as §1

[9] = target: T5, OTUD5 (UniProt Q96G74)
T5 sequence (whole entry): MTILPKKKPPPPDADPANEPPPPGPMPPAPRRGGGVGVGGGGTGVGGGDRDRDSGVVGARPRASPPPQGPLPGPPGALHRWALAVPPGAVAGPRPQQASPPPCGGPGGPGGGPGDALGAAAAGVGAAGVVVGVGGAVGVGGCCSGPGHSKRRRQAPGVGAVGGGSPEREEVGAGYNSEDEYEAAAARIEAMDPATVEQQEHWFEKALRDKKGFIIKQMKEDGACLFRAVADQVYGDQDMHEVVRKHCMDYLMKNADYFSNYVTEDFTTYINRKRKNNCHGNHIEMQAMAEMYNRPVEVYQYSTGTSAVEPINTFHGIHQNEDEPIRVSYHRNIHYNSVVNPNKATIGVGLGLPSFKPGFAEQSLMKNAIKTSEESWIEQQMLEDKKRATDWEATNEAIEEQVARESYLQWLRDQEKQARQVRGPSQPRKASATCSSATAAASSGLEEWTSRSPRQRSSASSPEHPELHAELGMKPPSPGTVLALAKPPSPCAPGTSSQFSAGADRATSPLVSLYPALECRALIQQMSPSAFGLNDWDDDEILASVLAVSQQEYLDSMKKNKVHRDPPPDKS
Outline: as §1

Measured: log2 ratio of Biotin-Ahx-Ub-VS probe labelling

CC(O)CC1CCN(C(=O)CCl)CC1 (centres undefined)
inactive: [1] -0.345 | [2] -0.291 | [3] -0.221 | [4] -0.0746 | [5] 0.247 | [6] -0.12 | [7] 0.128 | [8] 0.0747 | [9] -0.195
